Assay results as given in ChEMBL document CHEMBL2218924, “A broad activity screen in support of a chemogenomic map for kinase signalling research and drug discovery” (Biochem J, 2013).

Columns and labels:
[1] = molecular target: Tyrosine-protein kinase Fer (Homo sapiens) (UniProt P16591); details: at 10 µM
[2] = molecular target: Tyrosine-protein kinase Fes/Fps (Homo sapiens) (UniProt P07332); details: at 1 µM
[3] = molecular target: Tyrosine-protein kinase Fes/Fps (Homo sapiens) (UniProt P07332); details: at 10 µM
[4] = molecular target: Tyrosine-protein kinase Fgr (Homo sapiens) (UniProt P09769); details: at 1 µM
[5] = molecular target: Tyrosine-protein kinase Fgr (Homo sapiens) (UniProt P09769); details: at 10 µM
[6] = molecular target: Vascular endothelial growth factor receptor 1 (Homo sapiens) (UniProt P17948); details: at 1 µM
[7] = molecular target: Vascular endothelial growth factor receptor 1 (Homo sapiens) (UniProt P17948); details: at 10 µM
[8] = molecular target: Receptor-type tyrosine-protein kinase FLT3 (Homo sapiens) (UniProt P36888); details: at 1 µM
[9] = molecular target: Receptor-type tyrosine-protein kinase FLT3 (Homo sapiens) (UniProt P36888); details: at 10 µM
[10] = molecular target: Vascular endothelial growth factor receptor 3 (Homo sapiens) (UniProt P35916); details: at 1 µM
[11] = molecular target: Vascular endothelial growth factor receptor 3 (Homo sapiens) (UniProt P35916); details: at 10 µM
[12] = molecular target: Macrophage colony-stimulating factor 1 receptor (Homo sapiens) (UniProt P07333); details: at 1 µM
[13] = molecular target: Macrophage colony-stimulating factor 1 receptor (Homo sapiens) (UniProt P07333); details: at 10 µM
[14] = molecular target: Tyrosine-protein kinase Fyn (Homo sapiens) (UniProt P06241); details: at 1 µM
[15] = molecular target: Tyrosine-protein kinase Fyn (Homo sapiens) (UniProt P06241); details: at 10 µM
[16] = molecular target: T1, Mitogen-activated protein kinase kinase kinase kinase 2 (Homo sapiens) (UniProt Q12851); details: at 10 µM
T1 sequence (whole entry): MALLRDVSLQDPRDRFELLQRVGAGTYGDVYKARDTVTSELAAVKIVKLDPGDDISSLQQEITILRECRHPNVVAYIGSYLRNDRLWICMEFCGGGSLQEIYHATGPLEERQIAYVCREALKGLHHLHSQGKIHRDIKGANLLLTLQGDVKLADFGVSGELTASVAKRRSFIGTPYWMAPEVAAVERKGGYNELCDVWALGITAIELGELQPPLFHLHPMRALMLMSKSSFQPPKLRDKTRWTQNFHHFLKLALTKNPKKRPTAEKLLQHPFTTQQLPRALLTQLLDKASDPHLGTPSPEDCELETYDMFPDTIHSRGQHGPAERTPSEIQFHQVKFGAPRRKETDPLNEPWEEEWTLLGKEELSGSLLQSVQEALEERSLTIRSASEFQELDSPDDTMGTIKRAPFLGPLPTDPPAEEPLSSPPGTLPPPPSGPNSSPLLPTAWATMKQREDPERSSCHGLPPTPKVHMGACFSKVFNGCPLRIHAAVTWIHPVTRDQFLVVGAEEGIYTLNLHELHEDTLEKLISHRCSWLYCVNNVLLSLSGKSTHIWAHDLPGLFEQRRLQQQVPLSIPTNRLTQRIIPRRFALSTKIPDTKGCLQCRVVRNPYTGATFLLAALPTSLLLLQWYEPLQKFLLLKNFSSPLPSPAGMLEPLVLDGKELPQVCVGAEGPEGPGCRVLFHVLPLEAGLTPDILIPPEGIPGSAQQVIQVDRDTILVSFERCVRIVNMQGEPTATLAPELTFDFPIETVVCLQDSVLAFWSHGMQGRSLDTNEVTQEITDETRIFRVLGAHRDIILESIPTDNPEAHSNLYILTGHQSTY

[17] = molecular target: G protein-coupled receptor kinase 5 (Homo sapiens) (UniProt P34947); details: at 10 µM
[18] = molecular target: T2, Rhodopsin kinase GRK7 (Homo sapiens) (UniProt Q8WTQ7); details: at 1 µM
T2 sequence (whole entry): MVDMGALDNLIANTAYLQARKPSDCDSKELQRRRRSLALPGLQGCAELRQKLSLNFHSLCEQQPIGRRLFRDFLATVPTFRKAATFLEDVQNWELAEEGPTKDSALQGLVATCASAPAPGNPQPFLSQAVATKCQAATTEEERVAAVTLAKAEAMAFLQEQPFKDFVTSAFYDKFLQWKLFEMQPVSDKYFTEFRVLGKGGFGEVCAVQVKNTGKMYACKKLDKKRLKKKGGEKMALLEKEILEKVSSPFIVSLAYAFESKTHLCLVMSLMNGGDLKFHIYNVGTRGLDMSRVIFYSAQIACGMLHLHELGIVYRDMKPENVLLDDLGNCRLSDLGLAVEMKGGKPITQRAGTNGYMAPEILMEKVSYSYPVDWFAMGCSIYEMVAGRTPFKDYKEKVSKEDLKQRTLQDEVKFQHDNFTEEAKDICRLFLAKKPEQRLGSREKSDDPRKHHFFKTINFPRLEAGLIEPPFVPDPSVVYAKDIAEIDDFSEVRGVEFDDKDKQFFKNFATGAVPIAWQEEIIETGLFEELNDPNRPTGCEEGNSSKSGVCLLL

[19] = molecular target: G protein-coupled receptor kinase 6 (Homo sapiens) (UniProt P43250); details: at 10 µM
[20] = molecular target: T1, Mitogen-activated protein kinase kinase kinase kinase 2 (Homo sapiens); details: at 1 µM

Sequence of Receptor-type tyrosine-protein kinase FLT3 (Homo sapiens) (P36888 whole entry): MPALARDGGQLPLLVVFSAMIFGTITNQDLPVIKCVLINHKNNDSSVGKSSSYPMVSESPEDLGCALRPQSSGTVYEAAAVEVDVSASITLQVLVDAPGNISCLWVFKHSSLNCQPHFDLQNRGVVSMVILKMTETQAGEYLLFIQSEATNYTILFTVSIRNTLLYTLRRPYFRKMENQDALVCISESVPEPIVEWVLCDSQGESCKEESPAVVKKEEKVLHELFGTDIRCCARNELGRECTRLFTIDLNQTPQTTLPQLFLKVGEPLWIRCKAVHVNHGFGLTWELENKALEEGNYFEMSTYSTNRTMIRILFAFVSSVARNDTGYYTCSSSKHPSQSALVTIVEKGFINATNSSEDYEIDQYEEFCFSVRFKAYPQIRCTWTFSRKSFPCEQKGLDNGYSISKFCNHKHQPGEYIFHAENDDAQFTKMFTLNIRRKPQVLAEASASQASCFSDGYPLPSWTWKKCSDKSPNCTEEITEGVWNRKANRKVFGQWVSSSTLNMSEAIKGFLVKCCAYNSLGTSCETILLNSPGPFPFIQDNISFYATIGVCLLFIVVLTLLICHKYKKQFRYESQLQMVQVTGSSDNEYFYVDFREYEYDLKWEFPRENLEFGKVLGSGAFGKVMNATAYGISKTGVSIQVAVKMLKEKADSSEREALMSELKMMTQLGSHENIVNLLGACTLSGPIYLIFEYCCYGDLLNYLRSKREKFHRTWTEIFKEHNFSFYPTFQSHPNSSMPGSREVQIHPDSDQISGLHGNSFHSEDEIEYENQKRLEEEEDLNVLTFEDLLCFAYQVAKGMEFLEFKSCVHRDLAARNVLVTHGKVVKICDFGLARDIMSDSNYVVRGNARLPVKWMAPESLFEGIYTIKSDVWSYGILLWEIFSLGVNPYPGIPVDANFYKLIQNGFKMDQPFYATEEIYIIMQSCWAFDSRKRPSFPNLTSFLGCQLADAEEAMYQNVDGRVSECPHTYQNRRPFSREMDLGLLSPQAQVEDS
Sequence of Tyrosine-protein kinase Fes/Fps (Homo sapiens) (P07332 whole entry): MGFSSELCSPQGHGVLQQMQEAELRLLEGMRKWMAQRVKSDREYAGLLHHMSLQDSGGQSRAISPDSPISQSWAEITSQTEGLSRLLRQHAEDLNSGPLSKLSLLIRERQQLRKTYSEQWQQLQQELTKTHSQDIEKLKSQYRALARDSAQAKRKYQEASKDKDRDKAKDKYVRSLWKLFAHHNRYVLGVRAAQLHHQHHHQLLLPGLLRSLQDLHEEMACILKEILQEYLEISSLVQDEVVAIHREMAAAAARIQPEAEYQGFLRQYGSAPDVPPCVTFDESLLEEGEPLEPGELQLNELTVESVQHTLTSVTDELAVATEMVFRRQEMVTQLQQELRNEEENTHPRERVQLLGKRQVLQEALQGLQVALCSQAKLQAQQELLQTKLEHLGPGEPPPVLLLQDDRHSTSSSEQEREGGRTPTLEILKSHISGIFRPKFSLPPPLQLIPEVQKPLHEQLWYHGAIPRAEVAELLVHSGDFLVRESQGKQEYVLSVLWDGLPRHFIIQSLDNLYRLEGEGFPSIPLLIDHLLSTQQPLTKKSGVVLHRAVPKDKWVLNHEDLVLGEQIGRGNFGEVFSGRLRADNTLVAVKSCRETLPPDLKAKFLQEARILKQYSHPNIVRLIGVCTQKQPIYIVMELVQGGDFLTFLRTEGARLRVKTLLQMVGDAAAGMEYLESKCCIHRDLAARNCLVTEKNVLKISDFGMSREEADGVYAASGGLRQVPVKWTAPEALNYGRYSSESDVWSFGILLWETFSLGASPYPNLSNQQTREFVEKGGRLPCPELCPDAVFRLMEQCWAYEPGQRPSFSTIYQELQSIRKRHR
Sequence of Macrophage colony-stimulating factor 1 receptor (Homo sapiens) (P07333 whole entry): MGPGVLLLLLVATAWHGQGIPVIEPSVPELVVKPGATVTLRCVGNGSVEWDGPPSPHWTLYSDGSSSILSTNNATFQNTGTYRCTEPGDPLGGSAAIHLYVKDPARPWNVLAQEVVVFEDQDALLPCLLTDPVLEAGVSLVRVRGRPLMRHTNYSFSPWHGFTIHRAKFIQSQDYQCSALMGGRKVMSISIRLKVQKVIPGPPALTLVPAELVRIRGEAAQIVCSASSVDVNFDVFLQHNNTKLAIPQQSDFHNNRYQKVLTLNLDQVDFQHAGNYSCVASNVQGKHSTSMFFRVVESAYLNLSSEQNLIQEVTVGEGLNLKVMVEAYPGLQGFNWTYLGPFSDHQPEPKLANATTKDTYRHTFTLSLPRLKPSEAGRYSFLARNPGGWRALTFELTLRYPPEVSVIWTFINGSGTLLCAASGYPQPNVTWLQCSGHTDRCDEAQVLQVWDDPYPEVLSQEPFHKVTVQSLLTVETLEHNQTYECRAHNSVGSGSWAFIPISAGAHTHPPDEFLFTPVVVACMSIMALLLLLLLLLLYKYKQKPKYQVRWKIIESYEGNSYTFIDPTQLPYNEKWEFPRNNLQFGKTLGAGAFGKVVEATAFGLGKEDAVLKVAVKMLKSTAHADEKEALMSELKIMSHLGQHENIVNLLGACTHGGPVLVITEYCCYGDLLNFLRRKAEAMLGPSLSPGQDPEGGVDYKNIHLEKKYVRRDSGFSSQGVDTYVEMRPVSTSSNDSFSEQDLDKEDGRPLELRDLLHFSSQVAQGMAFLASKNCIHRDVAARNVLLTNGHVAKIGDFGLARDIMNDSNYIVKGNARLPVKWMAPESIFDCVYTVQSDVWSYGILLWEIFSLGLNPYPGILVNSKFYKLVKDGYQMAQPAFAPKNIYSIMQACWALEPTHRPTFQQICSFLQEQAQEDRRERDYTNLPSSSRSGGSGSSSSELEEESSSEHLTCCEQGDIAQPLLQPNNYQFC
Sequence of Tyrosine-protein kinase Fer (Homo sapiens) (P16591 whole entry, looked up): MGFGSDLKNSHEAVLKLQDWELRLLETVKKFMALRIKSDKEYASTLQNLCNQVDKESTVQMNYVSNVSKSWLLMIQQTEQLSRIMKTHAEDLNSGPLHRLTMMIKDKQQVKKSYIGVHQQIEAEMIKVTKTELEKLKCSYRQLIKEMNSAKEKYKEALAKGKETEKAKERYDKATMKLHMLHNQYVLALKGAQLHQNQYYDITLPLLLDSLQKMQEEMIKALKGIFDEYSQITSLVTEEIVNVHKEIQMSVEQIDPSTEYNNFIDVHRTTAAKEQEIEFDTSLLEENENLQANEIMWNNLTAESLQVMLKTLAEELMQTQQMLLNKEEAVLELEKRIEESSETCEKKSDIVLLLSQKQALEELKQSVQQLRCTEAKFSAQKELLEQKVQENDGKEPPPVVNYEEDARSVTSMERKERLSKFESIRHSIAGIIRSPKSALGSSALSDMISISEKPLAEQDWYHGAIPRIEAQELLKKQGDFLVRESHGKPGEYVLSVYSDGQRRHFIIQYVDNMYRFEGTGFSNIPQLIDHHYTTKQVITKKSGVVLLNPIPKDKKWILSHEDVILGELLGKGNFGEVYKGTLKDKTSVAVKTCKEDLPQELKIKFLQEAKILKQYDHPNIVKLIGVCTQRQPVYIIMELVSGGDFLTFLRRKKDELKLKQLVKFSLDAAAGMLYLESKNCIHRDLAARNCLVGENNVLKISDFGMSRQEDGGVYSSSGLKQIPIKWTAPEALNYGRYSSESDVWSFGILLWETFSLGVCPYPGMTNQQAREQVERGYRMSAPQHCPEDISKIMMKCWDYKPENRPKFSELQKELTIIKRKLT
Sequence of Vascular endothelial growth factor receptor 1 (Homo sapiens) (P17948 whole entry): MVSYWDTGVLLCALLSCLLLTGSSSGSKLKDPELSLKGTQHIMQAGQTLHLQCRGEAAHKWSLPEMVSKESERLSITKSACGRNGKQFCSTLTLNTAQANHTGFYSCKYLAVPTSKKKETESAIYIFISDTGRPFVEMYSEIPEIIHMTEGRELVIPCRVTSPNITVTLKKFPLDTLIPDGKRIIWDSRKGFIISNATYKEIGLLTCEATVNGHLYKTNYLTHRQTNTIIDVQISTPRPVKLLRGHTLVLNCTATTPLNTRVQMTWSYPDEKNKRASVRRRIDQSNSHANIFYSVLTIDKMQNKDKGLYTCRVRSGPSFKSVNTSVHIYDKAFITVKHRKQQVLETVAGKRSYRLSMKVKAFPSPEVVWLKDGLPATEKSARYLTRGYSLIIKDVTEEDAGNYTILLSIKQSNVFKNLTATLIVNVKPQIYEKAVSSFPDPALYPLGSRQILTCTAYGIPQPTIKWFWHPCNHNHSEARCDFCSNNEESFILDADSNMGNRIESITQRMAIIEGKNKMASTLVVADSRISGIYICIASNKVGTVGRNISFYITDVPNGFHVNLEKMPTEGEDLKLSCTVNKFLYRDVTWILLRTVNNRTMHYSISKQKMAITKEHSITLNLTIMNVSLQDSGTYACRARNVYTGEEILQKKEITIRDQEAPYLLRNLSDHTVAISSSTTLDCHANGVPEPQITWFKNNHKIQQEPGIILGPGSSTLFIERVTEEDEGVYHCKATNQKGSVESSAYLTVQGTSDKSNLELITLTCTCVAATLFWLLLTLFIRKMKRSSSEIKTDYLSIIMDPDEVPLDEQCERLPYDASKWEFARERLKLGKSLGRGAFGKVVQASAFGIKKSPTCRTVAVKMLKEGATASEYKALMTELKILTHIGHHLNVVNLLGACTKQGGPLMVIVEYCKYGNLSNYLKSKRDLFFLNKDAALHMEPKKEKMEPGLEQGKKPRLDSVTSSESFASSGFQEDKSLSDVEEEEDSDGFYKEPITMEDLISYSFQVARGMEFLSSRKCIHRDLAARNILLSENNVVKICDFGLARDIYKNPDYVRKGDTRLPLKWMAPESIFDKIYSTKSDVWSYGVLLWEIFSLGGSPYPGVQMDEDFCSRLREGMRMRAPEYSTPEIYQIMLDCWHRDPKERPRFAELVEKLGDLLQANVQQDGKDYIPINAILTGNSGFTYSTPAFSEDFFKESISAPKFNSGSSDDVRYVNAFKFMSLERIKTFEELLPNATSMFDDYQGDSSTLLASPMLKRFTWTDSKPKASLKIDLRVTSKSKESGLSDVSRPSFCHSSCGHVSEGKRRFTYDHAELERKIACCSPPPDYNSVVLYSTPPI

Row | Compound | residual activity [1] [%] | residual activity [2] [%] | residual activity [3] [%] | residual activity [4] [%] | residual activity [5] [%] | residual activity [6] [%] | residual activity [7] [%] | residual activity [8] [%] | residual activity [9] [%] | residual activity [10] [%] | residual activity [11] [%] | residual activity [12] [%] | residual activity [13] [%] | residual activity [14] [%] | residual activity [15] [%] | residual activity [16] [%] | residual activity [17] [%] | residual activity [18] [%] | residual activity [19] [%] | residual activity [20] [%]
1 | CC(C)(C)n1nc(Cc2cccc3ccccc23)c2c(N)ncnc21 | 39 | 95 | 27 | 35 | 4 | 62 | 14 | 102 | 75 | 42 | 5 | 59 | 6 | 30 | 3 | 44 | 96 | 98 |  | 
2 | N#Cc1c(NC(=O)c2cccc3ccccc23)sc2c1CCCC2 | 97 |  | 95 | 99 | 135 |  |  |  | 77 | 92 | 86 | 69 | 74 | 72 | 87 | 90 | 98 |  | 90 | 
3 | O=C(CCCc1ccc(-c2ccccc2F)cc1)Nc1ccc(O)cc1 | 91 | 107 | 100 | 93 | 92 | 109 | 100 | 101 | 87 | 101 | 83 | 97 | 43 | 82 | 72 | 89 | 91 | 104 | 90 | 96
4 | Cn1sc(=O)n(Cc2ccccc2)c1=O | 91 | 93 | 85 | 90 | 95 | 85 | 73 | 86 | 81 | 85 | 79 | 91 | 80 | 99 | 96 | 81 | 85 | 89 | 80 | 88
5 | O=c1cc(N2CCNCC2)oc2c(-c3ccccc3)cccc12 | 95 |  | 89 |  | 90 | 88 | 95 | 78 | 81 | 96 | 90 | 61 | 78 | 88 | 88 | 83 | 104 | 95 | 84 | 90
6 | CC(C)c1nn(-c2c(Cl)cccc2Cl)c2nc(Cc3ccc(OCCO)cc3)[nH]c(=O)c12 | 95 | 109 | 97 |  | 95 | 90 | 82 | 81 | 81 | 84 | 56 | 62 | 51 | 67 | 74 | 70 | 78 | 93 | 86 | 99
7 | CCCC(=O)Oc1ccc2[nH]c(C(=O)c3cc4ccccc4[nH]3)cc2c1 | 98 | 104 | 81 | 97 | 82 | 83 | 86 | 73 | 50 | 73 | 68 | 78 | 83 | 78 | 89 | 70 | 95 | 93 | 78 | 86
8 | CCCCc1c(-c2ccc(O)cc2)[nH]c2nccnc12 | 81 | 35 | 12 | 57 | 36 | 43 | 11 | 29 | 6 | 6 | 2 |  | 6 | 43 | 11 | 4 | 90 | 86 | 90 | 7
9 | Nc1ncnc2[nH]nc(Nc3ccc(F)cc3)c12 | 99 | 98 |  | 56 | 18 |  | 35 | 114 | 94 | 80 | 41 | 69 | 27 | 54 | 17 | 49 | 97 | 110 | 97 | 98
10 | O=C1C(Cl)=C(N2C(=O)CCC2=O)C(=O)c2ccccc21 | 91 | 83 | 97 | 94 | 96 | 96 | 84 | 90 | 87 | 91 | 80 | 73 | 65 | 76 | 75 | 89 | 94 | 99 | 91 | 90
11 | O=C(c1ccccc1)c1ccc(N2CCOCC2)cc1O | 97 | 116 | 93 |  |  | 100 | 93 | 83 | 53 | 87 | 85 | 75 | 55 |  |  | 89 |  |  | 88 | 95
12 | CN(C)S(=O)(=O)c1ccc2c(c1)/C(=C/c1cc3c([nH]1)CCCC3)C(=O)N2 | 68 | 82 | 61 | 21 | 9 | 67 | 56 | 27 | 41 | 33 | 46 | 4 | 0 | 22 | 24 | 5 | 84 |  |  | 5
13 | O=c1cc(N2CCOCC2)oc2c1ccc1ccccc12 | 96 |  | 98 | 107 | 94 | 98 | 95 | 101 | 97 | 94 | 92 | 111 | 102 | 83 | 102 | 86 | 96 | 98 | 92 | 91
14 | COc1ccc2c(c1)c(C1=C(c3c[nH]c4ccccc34)C(=O)NC1=O)cn2CCCN(C)C | 58 | 96 | 26 |  | 33 | 2 | 0 | 21 | 0 | 2 | 0 | 59 | 36 |  | 60 | 30 | 51 |  |  | 75
15 | CC(C)[C@H](CO)Nc1nc(Nc2cc(N)cc(Cl)c2)c2ncn(C(C)C)c2n1 | 23 | 57 | 12 | 33 | 3 |  |  | 12 | 2 | 11 | 3 | 55 | 21 | 9 | 0 |  | 44 | 58 | 40 | 
16 | O=S(=O)(NCCNC/C=C/c1ccc(Br)cc1)c1cccc2cnccc12 | 71 | 75 | 27 |  | 59 |  | 35 |  | 46 | 81 | 26 | 116 |  | 75 | 55 | 42 |  |  | 81 | 76
17 | Oc1cccc(-c2nc(N3CCOCC3)c3oc4ncccc4c3n2)c1 | 99 | 137 |  | 118 | 97 | 91 | 80 | 89 | 72 |  |  | 78 | 80 | 82 | 88 | 85 |  | 93 |  | 
18 | O=C1NC(=O)C(c2c[nH]c3ccccc23)=C1c1c[nH]c2ccccc12 | 52 |  | 48 | 98 | 60 | 4 | 1 | 19 | 1 | 2 | 1 | 82 | 32 | 83 | 29 | 19 |  | 78 | 68 | 80
19 | O=C(O)/C=C/c1cc(Br)c(Br)c(Br)c1Br | 107 | 97 | 74 | 104 | 103 | 92 | 67 | 72 | 27 | 79 | 27 | 79 | 62 | 89 | 88 | 72 | 91 | 105 | 84 | 100
20 | COc1cc2nccc(Oc3ccc(NC(=S)NC(=O)c4ccccc4C)cc3)c2cc1OC | 34 | 79 | 36 | 14 | 3 | 5 | 0 | 75 | 31 | 1 | 0 | 0 | -1 | -1 | 0 | 44 | 88 | 88 | 79 | 68
21 | Nc1n[nH]c2nc3ccccc3nc12 | 90 | 95 | 87 | 100 | 87 | 89 | 66 | 70 | 45 | 79 | 44 | 74 | 66 | 73 | 73 | 37 | 94 |  | 85 | 78
22 | Nc1ncnc2c1c(-c1ccc(Oc3ccccc3)cc1)cn2C1CCCC1 | 45 | 112 | 52 | 2 | 0 | 15 | 0 | 19 | 0 | 1 | 0 | 18 | 1 | 0 | 0 | 54 | 89 | 87 | 73 | 87
23 | COc1cc2ncnc(Nc3cccc(Cl)c3)c2cc1OC | 105 | 119 | 86 | 52 | 12 | 60 | 16 | 111 | 52 | 47 | 6 | 88 | 38 | 41 | 6 | 50 |  | 106 |  | 
24 | O=C(c1cc2cc(O)ccc2[nH]1)c1cc2cc(O)ccc2[nH]1 | 55 |  | 28 | 5 | 2 | 20 | 2 | 0 | 0 | 4 | 1 | 54 | 10 | 7 | 1 | 4 | 82 | 75 | 78 | 24
25 | CCCCc1c(-c2ccc(OC)cc2)[nH]c2nccnc12 | 91 | 34 | 51 | 61 | 78 | 44 | 32 | 27 | 30 | 6 | 3 | 14 | 8 | 40 | 37 | 32 |  | 77 |  | 22
26 | COc1cc2c(cc1OC)-c1n[nH]c(Nc3cccc(F)c3)c1C2 | 82 |  | 59 | 20 | 4 |  |  | 47 | 5 |  |  | 1 | 0 | 16 | 0 | 44 |  |  | 81 | 
